Key:
Test in all cases: growth AUC relative to DMSO control (median of replicates) (fraction); higher = more growth (less inhibition), active = hit call of the paper
Conditions in all cases: 20 µM; 24 h;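 active = AUC reduced over 20% with Padj below 0.05 in at least 2 of 3 replicates; inactive = otherwise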
[1] = system: Coprococcus comes
Method in brief: (§1)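 Area under the growth curve was normalised to the plate median of solvent-only wells, except on the industrial chemical plate, where row and column medians were used. Curves came from gut bacterial monocultures grown anaerobically at 37 °C in mGAM with 20 µM compound (1% DMSO), starting at OD600 0.05 and read at OD600 every hour for 24 h. The minimum OD of each curve was set to 0, and values are medians of three biological replicates grown on separate days.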

[2] = system: Escherichia coli ED1a
Method in brief: as §1

[3] = system: Escherichia coli IAI1
Method in brief: as §1

[4] = system: Eubacterium rectale
Method in brief: as §1

[5] = system: Fusobacterium nucleatum subsp. animalis
Method in brief: as §1

[6] = system: Lactobacillus gasseri
Method in brief: as §1

[7] = system: Lactobacillus paracasei
Method in brief: as §1

[8] = system: Odoribacter splanchnicus
Method in brief: as §1

[9] = system: Parabacteroides distasonis
Method in brief: as §1

[10] = system: Parabacteroides merdae
Method in brief: as §1

[11] = system: Roseburia intestinalis
Method in brief: as §1

[12] = system: Streptococcus salivarius
Method in brief: as §1

Measured: growth AUC

CCc1cccc(CC)c1N(COC)C(=O)CCl
inactive: [1] 0.976 | [2] 0.96 | [3] 0.975 | [4] 0.993 | [5] 1.05 | [6] 0.948 | [7] 1.01 | [8] 1.04 | [9] 0.993 | [10] 0.978 | [11] 0.988 | [12] 0.981

CC(Cl)(Cl)C(=O)O
inactive: [1] 0.998 | [2] 1.02 | [3] 0.98 | [4] 0.996 | [5] 1.02 | [6] 1.05 | [7] 0.977 | [8] 0.969 | [9] 1.02 | [10] 0.961 | [11] 1.01 | [12] 1.01

COCC(=O)N(c1c(C)cccc1C)[C@H](C)C(=O)OC
inactive: [1] 1.04 | [2] 1.02 | [3] 1.05 | [4] 1.01 | [5] 1.02 | [6] 0.957 | [7] 1 | [8] 1.03 | [9] 1.05 | [10] 1.05 | [11] 0.966 | [12] 1.02

CCOP(=O)(OCC)OCC
inactive: [1] 1.01 | [2] 1.01 | [3] 1.07 | [4] 1.01 | [5] 1.07 | [6] 0.931 | [7] 0.964 | [8] 1.05 | [9] 1.03 | [10] 1.05 | [11] 1.07 | [12] 0.994

C=CCC1=C(C)C(OC(=O)[C@@H]2[C@@H](C=C(C)C)C2(C)C)CC1=O (stereo partly specified)
inactive: [1] 1.03 | [2] 1.01 | [3] 0.988 | [4] 0.919 | [5] 1 | [6] 0.962 | [7] 0.968 | [8] 1.07 | [9] 0.9 | [10] 0.999 | [11] 1.05 | [12] 1.01

CNC(=O)Oc1cc(C)c(SC)c(C)c1
inactive: [1] 1.01 | [2] 0.987 | [3] 0.967 | [4] 0.982 | [5] 0.984 | [6] 0.883 | [7] 0.931 | [8] 1.11 | [9] 1.02 | [10] 0.912 | [11] 0.928 | [12] 0.968

NCCO.O=C(O)c1nc(Cl)ccc1Cl
inactive: [1] 1.05 | [2] 1.01 | [3] 1.01 | [4] 0.912 | [5] 1.04 | [6] 0.979 | [7] 1.02 | [8] 1.02 | [9] 1.02 | [10] 1.01 | [11] 1.03 | [12] 1.05

CCCOC(=O)c1ccccc1C(=O)OCCC
inactive: [1] 1.11 | [2] 1.02 | [3] 1.05 | [4] 1.1 | [5] 1.15 | [6] 0.999 | [7] 1.09 | [8] 0.698 | [9] 0.953 | [10] 0.993 | [11] 1.1 | [12] 1.01

O=C(O)C(Cl)Cl
inactive: [1] 0.959 | [2] 1.01 | [3] 0.966 | [4] 0.977 | [5] 1.04 | [6] 1.04 | [7] 1.05 | [8] 0.997 | [9] 0.998 | [10] 1.03 | [11] 1.02 | [12] 1.02

COP(N)(=O)SC (stereo unspecified)
inactive: [1] 1.08 | [2] 1.03 | [3] 1.02 | [4] 1.08 | [5] 1.11 | [6] 0.836 | [7] 1.07 | [8] 1.04 | [9] 1.01 | [10] 1.06 | [11] 1 | [12] 0.996

Oc1ccc(Cl)cc1
inactive: [1] 0.989 | [2] 0.967 | [3] 0.951 | [4] 0.921 | [5] 0.941 | [6] 0.968 | [7] 1 | [8] 1.01 | [9] 1.05 | [10] 0.988 | [11] 0.972 | [12] 0.984

O=C(Cc1ccccc1)N/C(=N\OCC1CC1)c1c(C(F)(F)F)ccc(F)c1F
active: [9] 0.612
inactive: [1] 1.01 | [2] 0.983 | [3] 0.972 | [4] 1.03 | [5] 0.937 | [6] 0.842 | [7] 0.946 | [8] 0.911 | [10] 0.877 | [11] 0.976 | [12] 0.968

CC(C1CC1)C(O)(Cn1cncn1)c1ccc(Cl)cc1 (mixture of isomers)
inactive: [1] 0.936 | [2] 1.01 | [3] 0.971 | [4] 1.02 | [5] 1.09 | [6] 0.975 | [7] 1.06 | [8] 0.8 | [9] 1.01 | [10] 0.988 | [11] 1.06 | [12] 0.973

CCOC(=O)N(C)C(=O)CSP(=S)(OCC)OCC
inactive: [1] 1.01 | [2] 1.01 | [3] 0.987 | [4] 0.898 | [5] 1.1 | [6] 1.03 | [7] 1.03 | [8] 1.03 | [9] 0.999 | [10] 0.985 | [11] 1.03 | [12] 1

O=C(O)COc1nc(Cl)c(Cl)cc1Cl
inactive: [1] 0.867 | [2] 0.971 | [3] 1.01 | [4] 1.15 | [5] 1.1 | [6] 0.818 | [7] 1.01 | [8] 0.992 | [9] 0.781 | [10] 1.01 | [11] 1.01 | [12] 1.01

CCC(C)(NC(=O)c1cc(Cl)c(C)c(Cl)c1)C(=O)CCl (stereo unspecified)
inactive: [1] 0.945 | [2] 1.01 | [3] 0.995 | [4] 0.892 | [5] 0.906 | [6] 0.942 | [7] 1.02 | [8] 0.914 | [10] 0.907 | [11] 0.964 | [12] 0.945
active: [9] 0.643

CNC(=O)c1cc(Cl)cc(C)c1NC(=O)c1cc(Br)nn1-c1ncccc1Cl
inactive: [1] 0.991 | [2] 0.988 | [3] 0.995 | [4] 0.961 | [5] 0.867 | [6] 1.03 | [7] 0.961 | [8] 0.926 | [9] 1.01 | [10] 0.98 | [11] 0.957 | [12] 0.99

[CH3][Hg][Cl]
inactive: [1] 0.816 | [2] 1.04 | [3] 1.06 | [4] 0.872 | [5] 0.956 | [6] 0.99 | [7] 1.04 | [9] 0.918 | [10] 0.892 | [11] 1.05 | [12] 0.848
active: [8] 0.684

C=CCC1=C(C)C(OC(=O)C2C(C=C(C)C)C2(C)C)CC1=O (stereo unspecified)
inactive: [1] 0.986 | [2] 1.01 | [3] 1 | [4] 0.927 | [5] 0.946 | [6] 0.868 | [7] 0.949 | [8] 0.996 | [9] 0.846 | [10] 0.96 | [11] 0.968 | [12] 0.986

CN(C)C(=O)C(c1ccccc1)c1ccccc1
inactive: [1] 0.974 | [2] 0.98 | [3] 0.977 | [4] 1.11 | [5] 0.975 | [6] 1 | [7] 0.887 | [8] 0.957 | [9] 1 | [10] 1 | [11] 0.964 | [12] 0.995

COc1cccc(C(=O)NN(C(=O)c2cc(C)cc(C)c2)C(C)(C)C)c1C
inactive: [1] 1.01 | [2] 0.974 | [3] 0.97 | [4] 1.07 | [5] 0.884 | [6] 0.818 | [7] 0.947 | [8] 0.966 | [9] 0.86 | [10] 0.908 | [11] 0.985 | [12] 0.966

COP(=O)(OC)O/C(=C/Br)c1ccc(Cl)cc1Cl
inactive: [1] 1.01 | [2] 0.981 | [3] 1 | [4] 1 | [5] 1.07 | [6] 0.885 | [7] 1.01 | [8] 1.03 | [9] 0.883 | [10] 0.963 | [11] 1.02 | [12] 1

CCC(=O)Nc1ccc(Cl)c(Cl)c1
inactive: [1] 1 | [2] 0.943 | [3] 0.99 | [4] 0.992 | [5] 0.87 | [6] 0.979 | [7] 0.922 | [8] 0.943 | [9] 0.994 | [10] 0.995 | [11] 0.917 | [12] 0.973
